# In PubChem BioAssay AID720646 (Broad Institute, 2013):
# About 25 (2%) of roughly 1,000 compounds were called active.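 Rule for the calls: active = fitted rise in melting shift crosses a set limit at or below the top valid dose tested; inconclusive = flat fit at mid-level activity, or a poor quality fit; inactive = the rest.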 A selection follows.
# Target: Fibroblast growth factor 22 (Homo sapiens) (UniProt Q9HCT0)
# Test: FGF22 melting temperature shift by ligands – biophysical, thermal shift, cherry-pick retest, FGF22 synaptogenesis inhibitor project, dose response (AID 720646)
# Settings: recombinant FGF22 thermal shift, SYPRO orange fluorescence; series mostly up to 38 µM
# Fibroblast growth factor 22 (Homo sapiens), sequence (Q9HCT0 whole entry, looked up): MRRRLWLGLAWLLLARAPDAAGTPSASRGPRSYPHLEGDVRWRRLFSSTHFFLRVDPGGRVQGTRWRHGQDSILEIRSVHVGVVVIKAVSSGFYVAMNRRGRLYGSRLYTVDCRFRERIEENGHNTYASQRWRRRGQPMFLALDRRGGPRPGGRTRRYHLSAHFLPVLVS
row,Compound,outcome
1,O=C(N/N=C/c1ccc(OCc2ccccc2)cc1)c1ccc(O)cc1,inactive
2,CN1C(=O)c2cc(NC(=O)c3cccc(F)c3)ccc2OC[C@@H]2O[C@H](CC(=O)N3CCc4ccccc4C3)CC[C@@H]21,inactive
3,CNC[C@@H]1Oc2ccc(NC(=O)C3CCCCC3)cc2C(=O)N([C@@H](C)CO)C[C@H]1C,inactive
4,O=C(c1ccccc1F)N1CC(=O)N2[C@H](C1)[C@H](c1ccc(-c3ccc(F)cc3)cc1)[C@@H]2CO,inactive
5,CCCCN1CC(N2CCN(Cc3cccc(C)c3)CC2)CS1(=O)=O (stereo unspecified),inactive
6,O=C(Cc1cccnc1)N[C@H]1CC[C@H](CCn2cc(-c3ccccc3F)nn2)O[C@H]1CO,inactive
7,CC(=O)NC[C@@H]1[C@@H](c2ccccc2)[C@@H](CO)N1C(=O)Cc1cccnc1,inactive
8,O=S(=O)(ON(c1ccccc1)S(=O)(=O)c1ccccc1)c1ccccc1,inactive
9,O=C1C=CCCN1C(=O)/C=C/c1ccc(F)cc1,inactive
10,CC(=O)N1c2ccc(S(=O)(=O)N3CCC(C(=O)NCc4ccc(F)cc4)CC3)cc2CC1C (stereo unspecified),inactive
11,CCCOc1ccc(NC(=O)CC2C(=O)N(C)C(=S)N2Cc2ccc3c(c2)OCO3)cc1 (stereo unspecified),inactive
12,Cc1cccc(S(=O)(=O)N2C[C@@H](O)COC[C@H]3O[C@H](CC(=O)Nc4ccc(-c5ccccc5)cc4)CC[C@@H]32)c1,inactive
13,Cc1c(CCO)sc[n+]1CC(=O)OC12CC3CC(CC(C3)C1)C2,inactive
14,COc1cc(NC(=O)c2ccc3c(c2)OCO3)ccc1NC(=O)c1cccs1,inactive
15,O=C(N[C@@H]1C=C[C@H](CC(=O)N2CCCCC2)O[C@H]1CO)c1cccc(F)c1,inactive
16,CS(=O)(=O)c1ccc2nc(NC(=O)c3ccc(Cl)nc3)sc2c1,inactive
17,CC(=O)Nc1ccc(S(=O)(=O)N(CCc2ccccc2)CC(=O)N/N=C/c2ccc(C(=O)O)cc2)cc1,inactive
18,COCCN(C(=O)C(C)C)c1nnc(-c2ccc(C(C)(C)C)cc2)s1,inactive
19,Cc1ccc(NC(=O)Nc2cccnc2)cc1,inactive
20,CN1C(=O)c2cccc3c(N)ccc(c23)C1=O,inactive
21,O=C(N/N=C/c1ccc([N+](=O)[O-])cc1)c1c[nH]c2ccccc12,inactive
22,O=C(Nc1ccccc1F)N1[C@H](CO)[C@H]2c3ccccc3NC[C@H]21,inactive
23,C[C@@H]1CN([C@@H](C)CO)S(=O)(=O)c2ccc(-c3ccncc3)cc2O[C@@H]1CN(C)C(=O)Nc1ccc(F)cc1,inactive
24,O=C(NN1C(=O)C2C3C=CC(O3)C2C1=O)c1ccccc1 (stereo unspecified),inactive
25,COc1ccccc1C(=O)NNC(=O)c1ccc(NC(=O)c2ccccc2)cc1,inactive
26,NS(=O)(=O)c1cccc(NC(=O)COC(=O)c2cc([N+](=O)[O-])ccc2N2CCCC2)c1,inactive

row,Compound,outcome
1,COc1ccccc1NC(=O)N1[C@H](C#N)[C@H](c2ccccc2)[C@H]1CO,inactive
2,OC[C@H]1[C@H](c2ccc(-c3cccnc3)cc2)[C@H]2CN(Cc3ccccn3)CCCCN21,inactive
3,O=C(Nc1nnc(-c2ccccc2F)s1)c1ccccc1F,inactive
4,C[C@H]1CN([C@@H](C)CO)C(=O)Cc2cc(NC(=O)Cc3cn(C)c4ccccc34)ccc2O[C@@H]1CN(C)Cc1ccccc1,inactive
5,CC(C)NC(=O)N(C)C[C@@H]1Oc2c(NC(=O)c3nc4ccccc4s3)cccc2C(=O)N([C@H](C)CO)C[C@H]1C,inactive
6,O=C(C[C@H]1CC[C@H]2[C@@H](COC[C@H](O)CN2S(=O)(=O)c2cccc(Cl)c2)O1)Nc1ccccc1,inactive
7,COc1ccc(-c2ccc([C@H]3[C@H]4CN(C(=O)c5ccc6c(c5)OCO6)CCCCN4[C@H]3CO)cc2)cc1,inactive
8,O=C(N/N=C/c1c[nH]c2ccccc12)c1cc2ccccc2o1,inactive
9,COc1cc([N+](=O)[O-])ccc1NC(=O)CN1CCCC1,inactive
10,COCC(=O)Nc1ccc2c(c1)OC[C@H](C)N(C)C[C@@H](C)[C@@H](OC)CN(C)C2=O,inactive
11,Cc1ccc(S(=O)(=O)NCCC(=O)Nc2ccc(C)c(Cl)c2)cc1C,inactive
12,COc1ccc(-c2cc(=O)oc3cc(OCC(=O)N[C@@H](Cc4c[nH]c5ccccc45)C(=O)O)ccc23)cc1,inactive
13,C[C@H]1CN([C@@H](C)CO)S(=O)(=O)c2ccc(C3=CCCC3)cc2O[C@H]1CN(C)C(=O)Nc1ccc2c(c1)OCO2,inactive
14,O=C(C[C@H]1C[C@@H]2c3cc(NC(=O)Nc4ccc(C(F)(F)F)cc4)ccc3O[C@@H]2[C@@H](CO)O1)NCC1CC1,inactive
15,CC(C)(C)N1C(=O)c2c(C(=O)OCc3ccccc3)[nH]c(-c3ccccc3)c2C1=O,inactive
16,Cc1ccc(S(=O)(=O)Nc2nc3ccccc3s2)cc1[N+](=O)[O-],inactive
17,O=C(N/N=C/c1ccc(Cl)c(Cl)c1)c1ccc2nc[nH]c2c1,inactive
18,O=C(COc1ccc([N+](=O)[O-])cc1)Nc1cccc(C(=O)Nc2ccccc2C(=O)O)c1,inactive
19,O=C(NCCc1c[nH]c2ccccc12)C(=O)NCC1CCCO1 (stereo unspecified),inactive
20,Cc1ccc(NC(=O)O/N=C/c2cccc([N+](=O)[O-])c2)cc1,inactive
21,Cc1ccc(S(=O)(=O)N(C)C[C@@H]2Oc3cc(C4=CCCC4)ccc3S(=O)(=O)N([C@@H](C)CO)C[C@@H]2C)cc1,inactive
22,CCn1ccnc1CN(C)C(=O)c1ccc2nc(Cc3ccc(OC)cc3)oc2c1,inactive
23,C[C@@H]1CCCCO[C@@H](CN(C)Cc2ccncc2)[C@H](C)CN([C@H](C)CO)C(=O)c2cc(NC(=O)Cc3ccccc3)ccc2O1,inactive
24,C[C@@H]1CN([C@H](C)CO)S(=O)(=O)c2ccc(-c3ccncc3)cc2O[C@@H]1CN(C)C(=O)Nc1ccc(C(F)(F)F)cc1,inactive
25,CC(C)NC(=O)N1C[C@@H]2[C@H](c3ccccc31)[C@H](CO)N2C(=O)c1ccccn1,inactive
